# Target: Glucose transporter (Leishmania mexicana) (UniProt O61059)
# Experiment: ST_JUDE_LEISH: Cytotoxicity at 2uM final concentration against transgenic Leishmania Mexicana promastigotes LmGT2 that are glucose transport deficient and complemented with the L. Mexicana glucose transporter 2. Activity is measured by DNA content using SYBR green in vitro
# Assay type: functional
row,Structure (SMILES),inhibition [%]
1,O=C(Nc1ccc(-c2ccccc2)c(OCCN2CCNCC2)c1)c1ccc(-c2ccc(Cl)cc2)cc1,3.11
2,CCc1ccc(NC(=O)c2ccc(CN3CCCN(Cc4ccc(C)s4)CC3)cc2)cc1,2.95
3,Nc1c(-c2ccc(C(=O)NCCNCc3ccccc3)cc2)cnn1-c1ccc(C(F)(F)F)cc1,-0.31
4,COc1cccc(CN2CCCC(OC(c3ccccc3)c3ccccc3)C2)c1O (stereo not given),0.05
5,CN=C(NC)c1cccc(NC(=O)C=Cc2ccc(C=CC(=O)Nc3cccc(C(=NC)NC)c3)cc2)c1,-0.11
6,COc1ccc2c(=NN=Cc3cccc(C)n3)cc(-c3ccccc3)[nH]c2c1,4.08
7,CC(=O)Nc1ccc(C(=O)Nc2cccc(-c3cccc(-c4nc5cccc(C)c5[nH]4)c3)c2)cn1,1.41
8,CCCC(C)Nc1nc(C)cc(N[C@@H](Cc2ccccc2)C(=O)Nc2ccc(OC)cc2)n1 (stereo not given in full),0.54
9,O=C(/C=C/c1ccc(I)cc1)NCCCCCN1CCC(c2c[nH]c3ccccc23)CC1,2.95
10,Cc1ncccc1C(=O)Nc1cccc(-c2cccc(-c3nc4cc(C(F)(F)F)ccc4[nH]3)c2)c1,-2.48
11,O=C(Nc1ccc(Cl)c(C(F)(F)F)c1)c1ccc(C(=O)Nc2ccc(Cl)c(C(F)(F)F)c2)cc1,0.39
12,CCNc1cc(C(=O)N[C@@H](Cc2ccc(Cl)cc2)[C@H](O)CNC2CCCCC2)cc(N2CCCCS2(=O)=O)c1,1.39
13,Cn1cncc1CNCc1ccc(-c2cccc(-c3nc4ccccc4[nH]3)c2)cc1,-4.84
14,Nc1c(Cl)cc(C(O)CNCCCCCCCCCc2ccccn2)cc1Cl (stereo not given),0.6
15,O=C(Nc1ccc(F)cc1)c1nc2ccccc2nc1Cl,4.22
16,CN(C)c1ccc(C(c2ccc(N(C)C)cc2)c2cc([N+](=O)[O-])ccc2Cl)cc1,-3.09
17,Cc1cc(NC(=O)Nc2ccc(N(C)C)cc2)c2cc(Cl)ccc2n1,0.88
18,C=CCC1OC(=O)c2cc(OC)cc(OC)c21 (stereo not given),86.9
19,N#Cc1cccc(C(O)CN(Cc2ccccc2)Cc2ccccc2)c1 (stereo not given),2.04
20,Cc1cc2c(cc1C(F)(F)F)N(C(=O)Nc1cc(OCCN(C(C)C)C(C)C)cc(C(F)(F)F)c1)CC2,6.19

row,Structure (SMILES),inhibition [%]
1,CCCN(CCC)C(=S)N/N=C1/C(=O)Nc2ccccc21,-4.34
2,NC12CC3CC(CC(C3)C1)C2,4.45
3,CC(C)NCc1ccc(-c2cccc(NC(=O)c3ccc(Cl)cc3)c2)cc1,7.51
4,Cc1noc(C)c1-c1cccc(CNCc2cccc(-c3ccc(-c4nc5ccccc5[nH]4)s3)c2)c1,7.45
5,Cn1cnc(CCNC(=O)c2ccc(-c3ccc(-c4nc5cc(C(F)(F)F)ccc5[nH]4)s3)cc2)c1,3.14
6,O=C(NC1CCN(Cc2ccc(Cl)cc2)CC1)c1cn(-c2ccccc2)nc1-c1cccnc1,1.49
7,Cc1ccc(NC(=O)c2ccc3ncccc3c2)cc1OC1CCN(CCC(C)C)C1 (stereo not given),3.54
8,CO/N=C(\C)c1ccc2c(c1)CCN(CCC1CCC(NC(=O)c3cccc(-c4noc(C)n4)c3)CC1)CC2 (stereo not given),0.75
9,O=C(Nc1ccc(C(F)(F)F)cc1)c1ccc(S(=O)(=O)NC2CCN(CC3CCCCC3)CC2)cc1,-1.52
10,CCNC[C@H]1CCCN1CCOc1ccc(-n2cnc3cc(-c4ccc(Cl)cc4)sc3c2=O)cc1OC,-2.28
11,Cc1ccc(F)c(OCC2CCN(c3ccc(C(=O)NC4CC4)cn3)CC2)c1,-1.65
12,Cc1c(CNCCCNc2nc3ccncc3[nH]2)sc(Br)c1Br,4.11
13,Cc1ccc(Cc2c[nH]c(NCCSCc3ccc(CN4CCOCC4)o3)nc2=O)cn1,3.98
14,CCOC(=O)c1ccc(OCCOc2ccccc2)cc1,0.6
15,CCCCOC(=O)C1=C(C)NC2=C(C(=O)CCC2)C1c1ccc(OC)c(Br)c1 (stereo not given),-1.96
16,COc1ccc(CC2(c3ccc(F)cc3)N=C(N)N(CCCc3ccc(F)c(F)c3)C2=O)cc1 (stereo not given),3.88
17,CS(=O)(=O)c1ccc(-c2cncc(Cl)n2)cc1,10.2
18,CCOC(=O)c1nc(-c2ccccc2)[nH]c1-n1nc(C)cc1C,0.66
19,Cc1nc(NCCCn2ccnc2)cc(-c2cncc(-c3ccc(OC(F)(F)F)cc3)c2)n1,3.04
20,CCn1c(Cc2ccccc2)nnc1SCC(=O)N1c2ccccc2Sc2ccccc21,2.39
